Results from PubChem BioAssay (NCATS).
Inconclusive results are not listed. Where a call stands in place of a potency, no number is given. Activity calls are given as the source filed them. Calls follow the shape of the dose curve; as a rule, active = well fitted inhibition curve with a large enough effect; inconclusive = small, poorly fitted or top-dose-only effect; inactive = flat fitted curve, though single readings scatter.
Potency is read from the fitted curve at half-maximal effect.

The molecules below were run on MKL-2 (assay: qHTS assay to identify novel small-molecules to repurpose for Merkel cell carcinoma treatment (AID 1296009; also: nearly all actives have a fitted effect of over 60% in size)). Details: MCC and control cell lines, CellTiter-Glo viability, 72 h; series mostly up to 46 µM.
Method in brief: (§1)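 Dose-response viability screen; 72 hr exposure at 37 degree celsius; CellTiter-Glo added, 10 min room temperature, luminescence read; RLUs scaled between no-cell and DMSO wells.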
`C=CC(=O)Nc1cccc(Oc2nc(Nc3ccc(N4CCN(C)CC4)cc3OC)ncc2Cl)c1` was tested, and the Potency was “inactive”.
In the case of `Cc1nc(Nc2n[nH]c3c2CN(C(=O)N[C@H](CN(C)C)c2ccccc2)C3(C)C)c2sccc2n1`, the Potency is reported as 2640 nM (active).
For `Cc1c(C)n(Cc2ccc(-c3ccccc3C(=O)O)cc2)c2ccc(C(=O)N[C@@H](C)c3ccc([N+](=O)[O-])cc3)cc12`, the Potency was 332 nM (active).
For `CC1(C)CC(=O)c2c(C(F)(F)F)nn(-c3ccc(C(N)=O)c(NC4CCC(OC(=O)CN)CC4)c3)c2C1` (stereo not given), the Potency was “inactive”.
For `CCN(CC)CCCCNc1ncc2cc(-c3cc(OC)cc(OC)c3)c(NC(=O)NC(C)(C)C)nc2n1`, the Potency was “inactive”.
For `CNC(=O)CN1CCC(Oc2cc3c(Nc4cccc(Cl)c4F)ncnc3cc2OC)CC1`, the Potency was “inactive”.
`O=C(CCCCCCC(=O)Nc1ccc([C@H]2O[C@@H](CSc3nc(-c4ccccc4)c(-c4ccccc4)o3)C[C@@H](c3ccc(CO)cc3)O2)cc1)NO` was tested, and the Potency was 8330 nM (active).
With `NC1(Cc2ccc(Cl)cc2)CCN(c2ncnc3[nH]ccc23)CC1` the Potency was “inactive”.
In the case of `COc1ccc(C=Cc2cc(OC)c(OC)c(OC)c2)cc1O`, the Potency is reported as “inactive”.
With `Cn1cncc1[C@@](N)(c1ccc(Cl)cc1)c1ccc2c(c1)c(-c1cccc(Cl)c1)cc(=O)n2C` the Potency was 3720 nM (active).
`Cc1[nH]nc2ccc(-c3cncc(OC[C@@H](N)Cc4ccccc4)c3)cc12` was tested, and the Potency was 1660 nM (active).
In the case of `Cc1ccc(C(=O)Nc2cccc(C(F)(F)F)c2)cc1-c1ccc2nc(NCCN3CCOCC3)ncc2c1`, the Potency is reported as “inactive”.
For `O=c1c2ccccc2nc2n1CCc1c-2[nH]c2ccccc12`, the Potency was “inactive”.
For `CN(C)Cc1c(C(=O)NCCOc2ccc(C(=O)NO)cc2)oc2ccccc12`, the Potency was 662 nM (active).
With `COc1cc(C(=O)N2CCC(N3CCN(C)CC3)CC2)ccc1Nc1ncc2c(n1)N(C)c1ccccc1C(=O)N2C` the Potency was 2350 nM (active).
In the case of `COc1cc2c(NC3CCN(C(C)C)CC3)nc(C3CCCCC3)nc2cc1OCCCN1CCCC1`, the Potency is reported as 6620 nM (active).
With `CCCCOc1c(C(=O)c2c(F)cc(C)cc2F)cnc2n[nH]cc12` the Potency was “inactive”.
For `Cc1ccc(S(=O)(=O)Nc2cc(Cl)ccc2C(=O)Nc2nc(-c3ccccc3)cs2)cc1`, the Potency was “inactive”.
For `NCC(=O)Nc1ccc(-n2nc(C(F)(F)F)cc2-c2ccc3c(ccc4ccccc43)c2)cc1`, the Potency was “inactive”.
In the case of `Cc1cc(CN2CCN(c3c(Br)cnc4nc(-c5ccc(N6CCN(C)CC6)cc5)[nH]c34)CC2)no1`, the Potency is reported as 26400 nM (active).
With `Cc1nc2ccc(CN(C)c3ccc(C(=O)N[C@@H](CCC(=O)O)C(=O)O)s3)cc2c(=O)[nH]1` the Potency was “inactive”.
With `CCS(=O)(=O)c1cccc(-c2cc(C(=O)NC3CCN(C)CC3)c(C)c3[nH]c4ncc(C)cc4c23)c1` the Potency was 8330 nM (active).
For `CN1CCC(CNc2ccc3ncc(-c4cccc(OC(F)(F)F)c4)n3n2)CC1`, the Potency was “inactive”.
With `Cc1cn2c(-c3cn[nH]c3)cnc2c(Nc2ccc(C(=O)N3CCNCC3)cc2F)n1` the Potency was “inactive”.

Each molecule was assayed on UISO in the same assay as above. Details: MCC and control cell lines, CellTiter-Glo viability, 72 h; series mostly up to 46 µM.
Method in brief: as §1
For `CCOC(=O)C1=C(C)NC2=C(C(=O)CC(C)(C)C2)C1c1ccc(-c2ccccc2)cc1` (stereo not given), the Potency was “inactive”.
For `CN1CCN(Cc2ccc(NC(=O)Nc3ccc(Oc4cc(NC(=O)C5CC5)ncn4)cc3)cc2C(F)(F)F)CC1`, the Potency was 332 nM (active).
For `CNC(=O)c1ccccc1Nc1nc(Nc2ccc(N3CCOCC3)cc2OC)ncc1Cl`, the Potency was 1480 nM (active).
In the case of `Cc1nc(Nc2n[nH]c3c2CN(C(=O)N[C@H](CN(C)C)c2ccccc2)C3(C)C)c2sccc2n1`, the Potency is reported as 1480 nM (active).
`CC1(C)CC(=O)c2c(C(F)(F)F)nn(-c3ccc(C(N)=O)c(NC4CCC(OC(=O)CN)CC4)c3)c2C1` (stereo not given) was tested, and the Potency was 264 nM (active).
With `CNC(=O)CN1CCC(Oc2cc3c(Nc4cccc(Cl)c4F)ncnc3cc2OC)CC1` the Potency was 118 nM (active).
With `Cc1[nH]nc2ccc(-c3cncc(OC[C@@H](N)Cc4ccccc4)c3)cc12` the Potency was 833 nM (active).
With `CCS(=O)(=O)c1cccc(-c2cc(C(=O)NC3CCN(C)CC3)c(C)c3[nH]c4ncc(C)cc4c23)c1` the Potency was 2350 nM (active).

The molecules below were run on WaGa in the same assay as above. Details: MCC and control cell lines, CellTiter-Glo viability, 72 h; series mostly up to 46 µM.
Method in brief: as §1
In the case of `CC[C@@H]1C(=O)N(C)c2cnc(Nc3ccc(C(=O)NC4CCN(C)CC4)cc3OC)nc2N1C1CCCC1`, the Potency is reported as 4690 nM (active).
In the case of `CNC(=O)c1cc(Oc2ccc(NC(=O)Nc3cc(C(C)(C)C)nn3-c3ccc4ncccc4c3)c(F)c2)ccn1`, the Potency is reported as “inactive”.
`O=C(CCCCCCNC(=O)c1cnc(N(c2ccccc2)c2ccccc2)nc1)NO` was tested, and the Potency was 2960 nM (active).
For `CC[C@H](CO)Nc1nc(NCc2ccccc2)c2ncn(C(C)C)c2n1`, the Potency was “inactive”.
In the case of `CCCCc1nc2cc(C=CC(=O)NO)ccc2n1CCN(CC)CC`, the Potency is reported as 372 nM (active).
With `Cc1cccc(C=NNc2cc(N3CCOCC3)nc(OCCc3ccccn3)n2)c1` the Potency was “inactive”.
For `Cn1c(=O)n(-c2ccc(C(C)(C)C#N)cc2)c2c3cc(-c4cnc5ccccc5c4)ccc3ncc21`, the Potency was “inactive”.
With `Cn1c2cc(S(C)=O)sc2c2cnn(Cc3cccc(N)c3)c(=O)c21` (stereo not given) the Potency was “inactive”.
For `C=CC(=O)Nc1cccc(Oc2nc(Nc3ccc(N4CCN(C)CC4)cc3OC)ncc2Cl)c1`, the Potency was 2960 nM (active).
In the case of `Cc1c(C)n(Cc2ccc(-c3ccccc3C(=O)O)cc2)c2ccc(C(=O)N[C@@H](C)c3ccc([N+](=O)[O-])cc3)cc12`, the Potency is reported as 469 nM (active).
`CCN(CC)CCCCNc1ncc2cc(-c3cc(OC)cc(OC)c3)c(NC(=O)NC(C)(C)C)nc2n1` was tested, and the Potency was “inactive”.
With `O=C(CCCCCCC(=O)Nc1ccc([C@H]2O[C@@H](CSc3nc(-c4ccccc4)c(-c4ccccc4)o3)C[C@@H](c3ccc(CO)cc3)O2)cc1)NO` the Potency was 7430 nM (active).
In the case of `COc1ccc(C=Cc2cc(OC)c(OC)c(OC)c2)cc1O`, the Potency is reported as “inactive”.
In the case of `Cn1cncc1[C@@](N)(c1ccc(Cl)cc1)c1ccc2c(c1)c(-c1cccc(Cl)c1)cc(=O)n2C`, the Potency is reported as 935 nM (active).
With `Cc1ccc(C(=O)Nc2cccc(C(F)(F)F)c2)cc1-c1ccc2nc(NCCN3CCOCC3)ncc2c1` the Potency was “inactive”.
For `O=c1c2ccccc2nc2n1CCc1c-2[nH]c2ccccc12`, the Potency was “inactive”.
With `CN(C)Cc1c(C(=O)NCCOc2ccc(C(=O)NO)cc2)oc2ccccc12` the Potency was 332 nM (active).
For `COc1cc(C(=O)N2CCC(N3CCN(C)CC3)CC2)ccc1Nc1ncc2c(n1)N(C)c1ccccc1C(=O)N2C`, the Potency was 16600 nM (active).
For `CCCCOc1c(C(=O)c2c(F)cc(C)cc2F)cnc2n[nH]cc12`, the Potency was “inactive”.
`Cc1ccc(S(=O)(=O)Nc2cc(Cl)ccc2C(=O)Nc2nc(-c3ccccc3)cs2)cc1` was tested, and the Potency was “inactive”.
With `Cc1nc2ccc(CN(C)c3ccc(C(=O)N[C@@H](CCC(=O)O)C(=O)O)s3)cc2c(=O)[nH]1` the Potency was 83.3 nM (active).
With `CN1CCC(CNc2ccc3ncc(-c4cccc(OC(F)(F)F)c4)n3n2)CC1` the Potency was “inactive”.
For `Cc1cn2c(-c3cn[nH]c3)cnc2c(Nc2ccc(C(=O)N3CCNCC3)cc2F)n1`, the Potency was “inactive”.
